Measured values from the OligoGym collection.

The sequences below were run against TUBAL3 (assay: pooled miR-30 sensor sort-seq; sequence = guide strand). Conditions: shRNA.
Further: reference of the scale not given here.

Sequence	sensor-assay potency score (higher = more potent)
TAAGGTACCAGGTTGGTCTGGA	0.512
TAGTGTGGAACCTAGAGTCTTG	-0.173
TAGACCGAGAACTCCAGCTTAG	-0.779
TTAAGAGAGACGTAAACCCTGA	-0.309
ATTGTTGGCAGCATCCTCCTTT	0.0651
TTGTCCACCATGAAGGTACAGT	-0.604
TTCATTGTTGGTACTGACCCAC	0.0791
TTTGTCAGCAGAGACGATGGGG	0.442
TAACTTGACATTCATTTGCACC	-1.19

The sequences below were run against TUBB2B in the same assay as above. Conditions: shRNA.

Sequence	sensor-assay potency score (higher = more potent)
GTAAACATTGATTCTCTCCAGC	-1.79
AACATTGATTCTCTCCAGCTGC	-0.381
TCCATGGTAACTGCCAGTGGGG	-1.71
ATGCAGTAGGTTTCATCTGTGT	-0.689
AACACGAAATTGTCTGGTCTGA	-0.953
ATGCTCATCACTGATGACCTCC	-0.227
TAAACATTGATTCTCTCCAGCT	-0.472
TCGTTGTCAATGCAGTAGGTTT	-1.57
TTCATTGTAGTAAACATTGATT	-0.873
TAACCGAATCCATCGTGCCTGG	-0.853
TAGTAAACATTGATTCTCTCCA	0.0212
TTCCACCAGCTGGTGGACCGAG	-1.21

What follows are sequences tested against TUBGCP5 in the same assay as above. Conditions: shRNA.

Sequence	sensor-assay potency score (higher = more potent)
TTTTTCTGCAGTACTAACCAGT	-0.246
TTAATCTCTTCCAACTAGCAGC	-0.324
TTCTGTTTTGATCTTGTTCTTC	0.0443
TAAACTATGAGGAAACTGGGAG	0.101
TACAACTCTATACAGTATCTAC	-0.752
TTGATCTTGTTCTTCTAACGGT	0.145
TAACGGTGTCCTGTCTACCTGA	-0.629
TTTGTGGCTGTTGACATCCAAG	-1.62
TGGATCATGAACATCATCCAGT	-0.749
TATTGTAGTATCATTATTGATG	-0.448
ATCTCTTCCAACTAGCAGCTTT	-0.582
TAGATAGACGTGAACTATCTTC	-0.283

Each sequence was assayed against TULP4 in the same assay as above. Conditions: shRNA.

Sequence	sensor-assay potency score (higher = more potent)
TTGTCTTATTCAACTTCTTTGA	-0.83
TACAGCTGTCGTCTGGTTGGTC	-0.0173
TTTGTCTTATTCAACTTCTTTG	-1.04
AACATTGTAGAACTTGACCATG	-1.37
TAAATTAATATAGTCCATGGAA	-0.711
TTTCTGACTCTTCACTTTCTTC	-1.27
TTTTATAGATTACTGCACCGAG	0.0761
